# Screens from PubChem.
# BLM inh: Bloom syndrome helicase (human) inhibition; P54132; recombinant BLM DNA unwinding, fluorescence dequenching; Potency, µM (top dose mostly 56.1 µM), inactives show at the top dose activity change, negative = inhibition, actives largely listed as inhibitors; 350,000 tested, 0.2% active; AID 2528;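 further: plate controls were vehicle for no effect and no enzyme for full effect; nearly all actives have a fitted effect of over 35% in size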
# APE1 inh: blocks human APE1 abasic DNA cleavage | P27695 | recombinant APE1, TAMRA/BHQ-2 abasic DNA cleavage fluorescence | Potency, µM (highest dose often 65.8 µM), for the others: at the highest dose activity change, negative = inhibition, usual class: inhibitors | 350,000 tested, 0.35% active | AID 2517;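 further: plate controls were vehicle for no effect and reference inhibitor for full effect; nearly all actives have a fitted effect of over 55% in size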
#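 APE1 at 0.75 nM preincubated 15 min at room temperature with compound. Reaction then started with 50 nM double-stranded THF-abasic substrate labelled with TAMRA/BHQ-2, and 525/598 nm fluorescence read kinetically. Activity taken as third-minus-first read difference, normalized to DMSO and NSC13755 controls.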
# L3MBTL1 inh: blocks human L3MBTL1. AID 485360. AlphaScreen L3MBTL1–H3K9me1 peptide binding. Q9Y468. Potency, µM (highest dose often 57.1 µM), for inactives: at the highest dose activity, negative = inhibition, most hits filed as inhibitors. 230,000 tested, 0.66% active; further: nearly all actives have a fitted effect of over 60% in size
#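 L3MBTL1 (50 nM) pre-complexed 30 min with biotinylated H3(1-15)K9me1 peptide (75 nM), then compounds added for 30 min at room temperature; AlphaScreen streptavidin donor/nickel chelate acceptor beads (10 ug/mL final) read after 30 min dark incubation.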
# WRN inhibitor: inhibitors of human WRN helicase. 360,000 tested, 0.46% active. Potency, µM (series often up to 114 µM), without a hit: top-dose activity change, negative = inhibition, hits mostly inhibitors. WRN helicase unwinding, fluorescent forked duplex, kinetic; further: nearly all actives have a fitted effect of over 55% in size
#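 Primary qHTS, 1536-well format. 20 nM WRN + compound, 15 min RT; start with 100 nM forked fluorophore/quencher duplex, 2 mM ATP (final); kinetic read ex 525/em 598 nm.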
# RECQ1 inh: blocks DNA unwinding by human RECQ1. Potency, µM (doses to about 57.3 µM), without a hit: at the highest dose activity, negative = inhibition, hits mostly inhibitors. RECQ1 DNA unwinding, red fluorescence kinetic read. AID 2549. 240,000 tested, 0.54% active;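 further: plate controls were vehicle for no effect and no enzyme for full effect; nearly all actives have a fitted effect of over 30% in size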
#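 RECQ1T1 50 nM; forked duplex (20 bp + 30-nt ss tails) 200 nM, ATP 2 mM final; pH 8.0, 2 mM MgCl2, 2.5 ug/ml poly(dI-dC); 15 min compound preincubation; discontinuous kinetic read over 2 h at RT.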
# Starred values were filed as active, the others as inactive; i = inactive; ? = inconclusive; . = no result shown; [ ] = dose if it differs, or a comment. Most compounds without a hit are left out; they make up all but 0.92% or so of the library. The call rests on the fitted dose curve; in most records, active means well fitted curve in the direction sought with a large enough effect; inconclusive means small, poorly fitted or top-dose-only effect, or another doubt; inactive means no such curve, though single readings can be large; an effect the other way counts as inactive or inconclusive. Unless noted, on the % scale 0 is the no-effect control and ±100 the full control effect; potency means the concentration at half of the fitted maximal effect.
SMILES,BLM inh,APE1 inh,L3MBTL1 inh,WRN inhibitor,RECQ1 inh
Clc1nssc1=Nc1ccc(Br)cc1,-4%,21%,.,40µM*,i
Cc1cc2nc(-c3ccc(SCC(=O)N4CCN(C(=O)c5ccco5)CC4)nc3)[nH]c2cc1C,1%,-9%,32µM*,?,-25%
COc1cc(O)c(C(=O)c2ccccc2)cc1O,2%,1%,.,.,?
O=C1C=CC2(O[C@H](c3ccccc3)[C@@H](c3ccccc3)O2)[C@H](Sc2ccccc2O)C1,.,.,.,11µM*,.
O=P1(O)Oc2c(c(-c3ccccc3)cc3ccc4ccccc4c23)-c2c(-c3ccccc3)cc3ccc4ccccc4c3c2O1,-1%,-2%,.,.,i
CC(=O)N1CCC2(CC1)CCN(c1ccc(-c3ccccc3)cc1)CC2,3%,16%,.,.,-8%
O=C1CCCC(O)=C1N=Nc1ccc2c(c1)OCO2,-1%,-1%,-15%,-23%[57.1 µM],-1%
S=c1[nH]nc(-c2ccccn2)n1/N=C/c1cccc2ccccc12,2%,7%,32µM*,-5%,-16%
N#Cc1nccnc1S(=O)(=O)c1cccs1,-8%,0%,-6%,50µM*,-5%
CCOc1ccc(NC(=O)c2ccc(NC(=O)c3ccc(NC(N)=O)cc3)cc2)cc1,.,13µM*,-24%,1%,.
COCCN(C(=O)COC(=O)Cc1coc2cc3c(cc12)CCC3)c1c(N)n(Cc2ccccc2)c(=O)[nH]c1=O,.,9.5µM*,?,?,.
C=CCn1c(=O)/c(=C\c2ccccn2)s/c1=C(/C#N)C(=O)NCC1CCCO1 (stereo unspecified),-12%,0%,-9%,-4%,-6%
CC1(C)SC2[C@@H](N=CN3CCCCCC3)C(=O)N2[C@H]1C(=O)O (stereo partly specified),-4%,.,.,.,.
CC(C)[C@H](NC(=O)[C@H](CCCCN)NC(=O)[C@@H](NC(=O)[C@@H]1CCCN1C(=O)[C@H](CCCN=C(N)N)NC(=O)[C@H](CCCN=C(N)N)NC(=O)[C@H](CCCCN)NC(=O)[C@H](CCCCN)NC(=O)CNC(=O)[C@@H](NC(=O)[C@@H]1CCCN1C(=O)[C@@H](N)CCCCN)C(C)C)C(C)C)C(=O)N[C@@H](Cc1ccc(O)cc1)C(=O)N1CCC[C@H]1C(=O)O,68%,1%,.,.,-2%
O=c1c(O)c(-c2ccc(O)cc2)oc2ccc(O)cc12,3%,-1%,.,.,-3%
Nc1ncnc2c1ncn2[C@@H]1O[C@H](COP(=O)(O)OP(=O)(O)CP(=O)(O)O)[C@@H](O)[C@H]1O,.,4%,.,.,6%
c1ccc(-c2cn(C[C@H]3CC[C@@H]([C@@H]4CC[C@H](Cn5cc(-c6ccccn6)nn5)O4)O3)nn2)nc1,0%,26%,2.5µM*,4%,.
Cc1ccc(NC(=O)CN(C)S(=O)(=O)c2cnc[nH]2)c(C)c1,-1%,56%,.,-10%,.
COc1ccc(NC(=O)C(Cl)=C(Cl)Cl)cn1,-10%,-3%,20%,4%,-14%
O=C(CCc1nc2cccnc2n1Cc1cccs1)Nc1cccc(C(F)(F)F)c1,-12%,.,.,.,.
COCCCNc1nc2cc(OC)c(OC)cc2c2nc(-c3ccccc3)nn12,-3%,5%,.,-4%[57.1 µM],.
O=C(CSc1nnc(CNC(=O)c2c(F)cccc2F)o1)NCc1ccco1,-11%,11µM*,.,?,.
CC(=O)OC[C@]12CC[C@H]3[C@@](C)(CC[C@H]4C(C)(C)CCC[C@]34C)[C@@H]1C[C@H](C1=CC(=O)O[C@@H]1OC(C)=O)O2,.,13µM*,-15%,.,.
O=C(/C=C1\NC2(CCCC2)Cc2ccccc21)C(=O)N/N=C/c1ccc(O)c(O)c1,-1%,3%,14µM*,?,1%
COc1cc([C@@H]2c3cc4c(cc3[C@@H](O[C@@H]3O[C@H]5CO[C@@H](C)O[C@@H]5[C@@H](O)[C@H]3O)[C@@H]3COC(=O)[C@@H]23)OCO4)cc(OC)c1O,-14%,-3%,.,.,-10%
SMILES,BLM inh,APE1 inh,L3MBTL1 inh,WRN inhibitor,RECQ1 inh
CCOc1cc2c(C#N)c(N3CCNCC3)nc(N)c2c(N)n1,-3%,6%,.,-8%,-3%
CCC[C@@H]1C[C@@H](C(=O)N[C@@H]([C@H]2O[C@H](SC)[C@H](OP(=O)(O)O)[C@@H](O)[C@H]2O)[C@H](C)Cl)N(C)C1,.,-3%,.,.,.
Cc1ccc(NC(=O)c2cc3ccccc3oc2=N)cc1,-1%,57%,.,-3%,.
CCOc1ccc(NC(=O)Cn2sc3nc(C)cc(C)c3c2=O)cc1,-1%,2%,-4%,20µM*,-6%
CCOc1cccc(=O)c2c(C)n(CC(=O)c3ccccc3)c(C)c12,-12%,0%,?,-18%,i
Cc1ccc([C@@H]2CC=C(C(=O)O)[C@H](c3ccc(C(C)(C)C)cc3)N2S(=O)(=O)c2ccc(C)cc2)cc1,.,14%,-6%,-20%,.
CC(=C\c1ccccc1)/C=C1/SC(=S)N(CCCC(=O)O)C1=O,-6%,-6%,.,50µM*,.
COc1ccc(-c2nc3ccc(C(=O)NCC(OC)OC)cc3nc2-c2ccc(OC)cc2)cc1,-12%,13%,.,-22%,22µM*
COC(=O)c1cc2c(s1)c1cnn(Cc3ccccc3F)c(=O)c1n2C,.,55%,15%,.,.
COc1cccc(/C(O)=C/c2nc3ccc(C(=O)NCCc4cccc(C)c4)cc3[nH]c2=O)c1,-1%,-3%,-9%,71µM*,3%
COc1ccc(/C=C2\C(=O)NC(=S)N2C(=O)c2ccc(C)cc2)cc1,25µM*,-2%,-14%,56µM*,17%
CC1CCC2C(=O)OC(Cc3ccccc3)CN2C1c1ccc(Br)cc1 (stereo unspecified),-2%[12.4 µM],-11%[12.4 µM],.,.,1%[11.5 µM]
COc1ccc(-n2c(NC(=O)c3ccco3)c(C#N)c3nc4ccccc4nc32)cc1,32µM*,2%,10%,50µM*,17%
CN(C)c1ccc(/C=C2\CCC/C(=C\c3ccccc3)C2=O)cc1,-16%,0%,-4%,50µM*,-2%
O=C1CCCC2CCCCN12 (stereo unspecified),3%[186 µM],-1%[186 µM],.,.,i
O=[N+]([O-])c1ccc(O)c(/C=N/Nc2nn[nH]n2)c1,1%,0%,14µM*,-7%,-5%
CCCCC#CC1C=CC(Oc2ccc(OC)cc2)C(CO)O1 (stereo unspecified),-1%[12.4 µM],4%[12.4 µM],.,.,-4%[11.5 µM]
O=C(Cc1ccc(Cl)cc1Cl)Nc1cccc(S(=O)(=O)Nc2ccccc2F)c1,-3%,?,9%,56µM*,-2%
COC(=O)c1c(C)nc(C)c(C(=O)OC)c1-c1ccccc1[N+](=O)[O-],1%,-4%,.,.,2%
O=C1CCCC(O)=C1N=Nc1c(Cl)cc(C(F)(F)F)cc1Cl,-8%,?,-53%,79µM*,13µM*
CC(C)n1c(SCC(=O)Nc2nncs2)nnc1-c1ccco1,-20%,13µM*,.,?,.
CCOc1ccc(C(=O)N/N=C/c2cc(Cl)ccc2[N+](=O)[O-])cc1,11µM*,5%,1%,-25%,-2%
CN(C)c1ccc(/C=C/c2cc[n+]([O-])cc2)cc1,1%,0%,0%,.,-6%
